Only a selection was taken, and hits are over-represented in it overall.
IDE exosite inh = exo-site inhibitors of human insulin-degrading enzyme | P14735 | purified IDE, FL-6b probe fluorescence polarization; stronger effect = lower value | z-score at 20 µM | 6.3% of 17,000 active | AID 1259349;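 active means z-score of -3 or lower, meaning strong loss of probe binding signal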;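 further: His-tagged human IDE residues 42-1019 made in E. coli with 30 nM FL-6b probe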
Target sequence (P14735 42-1019 limits assumed): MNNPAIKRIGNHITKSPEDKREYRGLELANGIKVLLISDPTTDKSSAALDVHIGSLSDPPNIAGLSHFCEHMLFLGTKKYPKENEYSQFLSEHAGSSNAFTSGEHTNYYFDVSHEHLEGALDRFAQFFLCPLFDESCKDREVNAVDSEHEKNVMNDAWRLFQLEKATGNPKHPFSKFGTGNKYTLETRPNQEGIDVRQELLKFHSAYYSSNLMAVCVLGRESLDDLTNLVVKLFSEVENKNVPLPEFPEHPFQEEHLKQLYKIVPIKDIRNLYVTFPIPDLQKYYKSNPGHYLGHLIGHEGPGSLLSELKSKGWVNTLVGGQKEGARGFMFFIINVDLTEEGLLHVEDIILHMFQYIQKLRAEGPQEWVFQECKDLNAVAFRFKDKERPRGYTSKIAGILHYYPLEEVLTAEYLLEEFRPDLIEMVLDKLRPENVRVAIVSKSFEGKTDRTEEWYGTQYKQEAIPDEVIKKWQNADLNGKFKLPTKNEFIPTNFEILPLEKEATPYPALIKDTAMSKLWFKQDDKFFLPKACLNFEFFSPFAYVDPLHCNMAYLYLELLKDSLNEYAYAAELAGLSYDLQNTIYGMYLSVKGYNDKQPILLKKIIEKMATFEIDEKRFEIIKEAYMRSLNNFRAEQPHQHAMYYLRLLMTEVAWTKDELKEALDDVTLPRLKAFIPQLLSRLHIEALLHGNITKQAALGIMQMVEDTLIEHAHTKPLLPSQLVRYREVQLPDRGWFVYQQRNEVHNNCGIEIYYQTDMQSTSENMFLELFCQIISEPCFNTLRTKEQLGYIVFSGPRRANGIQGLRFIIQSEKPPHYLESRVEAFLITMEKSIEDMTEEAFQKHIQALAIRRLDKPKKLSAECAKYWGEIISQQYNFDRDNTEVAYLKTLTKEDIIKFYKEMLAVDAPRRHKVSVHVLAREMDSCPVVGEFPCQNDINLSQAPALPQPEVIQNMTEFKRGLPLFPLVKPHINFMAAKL
Numbers stand for hits; - = inactive; ! = not active in a repeat.

SMILES	IDE exosite inh
COCC(=O)N1CC(=O)N2[C@@H](CO)[C@@H](c3ccc(Br)cc3)[C@@H]2C1	-
CCS(=O)(=O)Nc1ccc2c(c1)C(=O)N(C)C[C@@H](OC)[C@@H](C)CN(C(=O)c1ccc3c(c1)OCO3)[C@H](C)CO2	-
O=C(c1cccc(F)c1)N1CC(=O)N2[C@@H](CO)[C@@H](c3ccc(-c4cccnc4)cc3)[C@@H]2C1	-
CO[C@H]1CN(C)C(=O)c2cc(NC(=O)c3ccc(Oc4ccccc4)cc3)ccc2OC[C@H](C)NC[C@@H]1C	-
COc1cccc(C#Cc2ccc([C@H]3[C@H](CO)N4C(=O)CN(C(=O)C5CC5)C[C@@H]34)cc2)c1	-4.6
Cc1ccccc1-c1ccc([C@H]2[C@H](CO)N3C(=O)CN(S(C)(=O)=O)C[C@@H]23)cc1	-
O=C(Cc1ccccc1)N1CC(=O)N2[C@H](CO)[C@H](c3ccc(C#Cc4ccccc4)cc3)[C@@H]2C1	-7
COc1cccc(-c2ccc([C@H]3[C@@H](CO)N4CCCCN(Cc5cncnc5)C[C@@H]34)cc2)c1	-
O=C(c1cccnc1)N1CCCCN2[C@@H](CO)[C@H](c3ccc(C#Cc4cccnc4)cc3)[C@@H]2C1	-
CO[C@H]1CN(C)C(=O)c2cc(NC(=O)c3cnccn3)ccc2OC[C@@H](C)NC[C@H]1C	-
C/C=C/c1ccc([C@H]2[C@H](CO)N3CCCCN(C(=O)Nc4cc(F)ccc4F)C[C@@H]23)cc1	-
N#C[C@H]1[C@@H](c2ccccc2)[C@H](CO)N1C(=O)c1cccnc1	-
O=C(Nc1cc(F)ccc1F)N1[C@@H]2CNC[C@H]1C2c1ccc(-c2cccnc2)cc1 (stereo partly drawn)	-
O=C(c1cnccn1)N1C[C@@H]2N[C@H](C1)C2c1ccc(/C=C/c2ccccc2)cc1 (stereo partly drawn)	-4.23!
O=C(NCc1cc(F)cc(F)c1)[C@H]1[C@H](CO)[C@H]2Cn3c(cccc3=O)[C@@H]1N2	-
O=C(Nc1cccc(F)c1)N1CCCCN2[C@H](CO)[C@@H](c3ccc(-c4ccncc4)cc3)[C@@H]2C1	-
N#C[C@H]1N[C@@H](CO)[C@@H]1c1ccc(-c2ccccc2F)cc1	-
CCS(=O)(=O)N1CCCCN2[C@H](CO)[C@@H](c3ccc(C#Cc4ccccn4)cc3)[C@@H]2C1	-
COc1cccc(-c2ccc([C@@H]3[C@@H](CO)N4C(=O)CNC[C@H]34)cc2)c1	-
CN(C)CC(=O)N1CC(=O)N2[C@@H](CO)[C@H](c3ccc(/C=C/c4ccccc4)cc3)[C@@H]2C1	-4.2
COc1cccc(C#Cc2ccc([C@H]3[C@@H](CO)N4C(=O)CN(C(=O)Cc5ccccc5)C[C@H]34)cc2)c1	-4.64
CN1C(=O)c2cc(NS(C)(=O)=O)ccc2OC[C@H]2O[C@@H](CC(=O)NCc3ccccc3)CC[C@@H]21	-
CO[C@H](CN(C)C(=O)C1CCOCC1)[C@H](C)CN(C(=O)Nc1ccc(C(F)(F)F)cc1)[C@H](C)CO	-
COc1ccc(C#Cc2ccc([C@H]3[C@H](CO)N4C(=O)CN(C(=O)NC(C)C)C[C@@H]34)cc2)cc1	-
O=C(NC1CCCCC1)N1C[C@@H]2N[C@H](C1)C2c1ccc(-c2ccc(F)cc2)cc1 (stereo partly drawn)	-
SMILES	IDE exosite inh
CC(C)C#Cc1ccc([C@@H]2[C@@H](CO)N3CCCCN(C(=O)NC(C)C)C[C@H]23)cc1	-
CN1C(=O)c2cc(NC(=O)c3cnccn3)ccc2OC[C@@H]2O[C@@H](CC(=O)NCC3CCCCC3)CC[C@H]21	-
OC[C@@H]1[C@@H](c2ccc(-c3ccc(F)cc3)cc2)[C@@H]2CN(Cc3cccnc3)CCCCN12	-
CN1C(=O)c2cc(NS(C)(=O)=O)ccc2OC[C@@H]2O[C@@H](CC(=O)N3CCOCC3)CC[C@H]21	-
CCN(C[C@H]1[C@@H](c2ccccc2)[C@H](CO)N1CC1CC1)C(=O)c1ccccn1	-
CCCC#Cc1ccc([C@H]2[C@@H](CO)N3C(=O)CN(C(=O)c4ccccc4)C[C@@H]23)cc1	-
Cc1cccc(-c2ccc([C@@H]3[C@H](CO)N4CCCCN(C(=O)NC(C)C)C[C@@H]34)cc2)c1	-11.1
C/C=C/c1ccc([C@H]2[C@@H](CO)N3C(=O)CN(S(=O)(=O)c4cccc(F)c4)C[C@@H]23)cc1	-
Cc1cccc(-c2ccc(C3[C@@H]4CN(C(=O)c5ccncc5)C[C@H]3N4)cc2)c1 (stereo partly drawn)	-
CN1C(=O)c2cc(NS(C)(=O)=O)ccc2OC[C@@H]2O[C@H](CC(=O)NCc3ccccc3)CC[C@@H]21	-
N#C[C@H]1[C@H](c2ccccc2)[C@@H](CO)N1C(=O)c1cc(Cl)cc(Cl)c1	-
CC(C)C#Cc1ccc([C@H]2[C@@H](CO)N3C(=O)CN(C(=O)NC4CCCC4)C[C@@H]23)cc1	-
Cc1ccccc1-c1ccc([C@H]2[C@@H](CO)N3CCCCN(C(=O)CN4CCOCC4)C[C@H]23)cc1	-9.9
COc1cccc(NC(=O)Nc2ccc3c(c2)C(=O)N(C)C[C@H](OC)[C@@H](C)CN[C@H](C)CO3)c1	-
CCCNC(=O)N1[C@@H](C#N)[C@@H](c2ccc(C#Cc3cccc(F)c3)cc2)[C@@H]1CO	-
N#C[C@H]1[C@H](c2ccc(C#Cc3ccccc3F)cc2)[C@H](CO)N1C(=O)C1CC1	-
CC(=O)N1CCCCN2[C@H](CO)[C@H](c3ccc(C#Cc4ccccc4F)cc3)[C@@H]2C1	-4.93
CCC(=O)NC[C@@H]1N[C@@H](CO)[C@H]1c1ccc(C2=CCCC2)cc1	-
COc1ccc(-c2ccc([C@H]3[C@@H](CO)N4C(=O)CN(C(=O)NC(C)C)C[C@@H]34)cc2)cc1	-
O=C(Nc1ccccc1F)N1CCCCN2[C@H](CO)[C@H](c3ccc(C#Cc4cccnc4)cc3)[C@@H]2C1	-6.8
COc1ccc(C#Cc2ccc([C@@H]3[C@@H](CO)N4CCCCN(C(=O)Nc5ccccc5F)C[C@@H]34)cc2)cc1	-
OC[C@@H]1[C@@H](c2ccc(-c3ccccc3)cc2)[C@H]2CN(Cc3cncnc3)CCCCN12	-
CN(C)CC(=O)N1[C@H](CO)[C@@H](c2ccc(-c3ccccc3F)cc2)[C@@H]1C#N	-3.4
O=C(C1CCCC1)N1CC(=O)N2[C@@H](CO)[C@@H](c3ccc(Br)cc3)[C@@H]2C1	-
COc1cccc(NC(=O)N2CC(=O)N3[C@H](CO)[C@@H](c4ccc(Br)cc4)[C@H]3C2)c1	-
SMILES	IDE exosite inh
C[C@@H]1CN([C@H](C)CO)C(=O)c2cc(NC(=O)Nc3cccc4ccccc34)ccc2O[C@@H](C)CCCCO[C@@H]1CN(C)S(=O)(=O)c1cn(C)cn1	-7.1
N#C[C@@H]1[C@@H](c2ccc(-c3cccc(F)c3)cc2)[C@H](CO)N1S(=O)(=O)c1cccc(F)c1	-
CCC(=O)N1CC[C@@H]2[C@H](CO)Nc3ccc(C#Cc4ccccc4F)cc3[C@@H]21	-
Cc1ccccc1-c1ccc([C@@H]2[C@H](CO)N3C(=O)CN(C(=O)c4cccnc4)C[C@@H]23)cc1	-7.2
N#C[C@@H]1[C@H](c2ccccc2-c2ccccc2)[C@H](CO)N1C(=O)Cc1ccccc1	-
O=C(C1CCOCC1)N1CC(=O)N2[C@@H](CO)[C@@H](c3ccc(C#CC4CC4)cc3)[C@@H]2C1	-
COc1ccc(NC(=O)N2CC(=O)N3[C@H](CO)[C@H](c4ccc(/C=C/c5ccccc5)cc4)[C@@H]3C2)cc1	-

Compound activity as filed in PubChem.
